High-throughput results (PubChem)
Only a selection was taken, and hits are over-represented in it overall.
PL biosyn Enam – phospholipid synthesis inhibitors, CHO cells, primary screen, ZR-82 cells, Enamine library, screen 3 | ZR-82 CHO cells, pyrene fatty acid UV survival, CellTiter Blue; peroxisome-deficient CHO-K1 mutant line; plus DGAT-1, DGAT-2 and ACAT inhibitors | calls only at 10 µM | 20,000 tested, 0.4% active | AID 1347385, 2020;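 active means cell survival signal 2 SD away from solvent-only control wells, confirmed on one or two retests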;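 further: 3 h compound exposure then viability read about one day after UV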
Calls only.

Results for O=C1Nc2ccc(Br)cc2C12NNc1ccccc1O2 (configuration not stated) ?
PL biosyn Enam: active

How did O=c1[nH]c(CN2CCCC2c2cccs2)nc2ccsc12 (configuration not stated) do in these assays?
PL biosyn Enam: inactive

How did O=[N+]([O-])c1ccc2[nH]c(O)c(N=Nc3ccc(Cl)c(Cl)c3)c2c1 do in these assays?
PL biosyn Enam: inactive

What do the screens show for `CCN1C(=Cc2cc(C)[n+](N3CCN(C)CC3)c(C)c2)Sc2ccccc21`?
PL biosyn Enam: inactive

What do the screens show for `C(=C(c1nc2ccccc2s1)c1nc2ccccc2s1)c1ccc(-c2ccccc2)cc1`?
PL biosyn Enam: inactive

How did CC(C)Cn1c(N)c(C(=O)CSc2ncnc3sc4c(c23)CCC4)c(=O)n(C)c1=O do in these assays?
PL biosyn Enam: inactive

What do the screens show for `CN1CCN(c2nc(CSc3ccccc3)nc3sc4c(c23)CCC4)CC1`?
PL biosyn Enam: inactive

What do the screens show for `Cc1ccc(C)c(N=Nc2c(C)[nH]c3ccccc23)c1`?
PL biosyn Enam: active

Results for Brc1cc(Br)c2cccnc2c1OCc1nc2ccccc2s1 ?
PL biosyn Enam: inactive

How did FC(F)Sc1nc(-c2ccccc2)c(-c2ccccc2)n1C(F)F do in these assays?
PL biosyn Enam: inactive

Results for FC(F)Oc1ccc(/C=N/N=C(c2ccccc2)c2ccccc2)c(OC(F)F)c1 ?
PL biosyn Enam: inactive

What do the screens show for `FC(F)(F)c1cc(NC(=S)Nc2ccc(Cl)c(Cl)c2)ccc1Cl`?
PL biosyn Enam: active

How did COc1cc(/C=N/N2CCOCC2)cc(Br)c1O do in these assays?
PL biosyn Enam: inactive

How did NC(=S)N/N=C/c1c[nH]c2ccccc12 do in these assays?
PL biosyn Enam: inactive

What do the screens show for `c1ccc2cc(OCc3nc4ccccc4s3)ccc2c1`?
PL biosyn Enam: active

How did Oc1c(Br)cc(Br)cc1C=C(c1nc2ccccc2s1)c1nc2ccccc2s1 do in these assays?
PL biosyn Enam: inactive

Results for CCCCOC(=O)CN1C(=O)NC2(CCC(C)CC2)C1=O (configuration not stated) ?
PL biosyn Enam: inactive

Results for Cc1ccc(-n2nc(C)c3c2N=C2C(Cl)=CC(Cl)=CN2C3c2ccc(Cl)cc2Cl)cc1 (configuration not stated) ?
PL biosyn Enam: inactive

Results for O=S(=O)(Nc1ccc2c(c1)CCC2)c1ccc(F)cc1 ?
PL biosyn Enam: inactive

How did c1ccc(C2=NN3C(C2)c2ccccc2OC32CCCC2)cc1 (configuration not stated) do in these assays?
PL biosyn Enam: inactive

How did O=C1Nc2ccc(Br)cc2C1(O)C(F)(F)F (configuration not stated) do in these assays?
PL biosyn Enam: inactive

What do the screens show for `Cn1cccc1P(=NC(=S)N1CCCC1)(c1ccccc1)c1ccccc1`?
PL biosyn Enam: inactive

Results for Oc1c(C(c2ccccn2)N2CCN(c3ccccn3)CC2)ccc2cccnc12 (configuration not stated) ?
PL biosyn Enam: inactive

How did CN1/C(=C\C(=S)Nc2ccc(SC(F)(F)C(F)(F)C(F)(F)F)cc2)C(C)(C)c2ccccc21 do in these assays?
PL biosyn Enam: inactive

How did O=S(=O)(Nc1ccc2c(c1)OCCO2)c1ccc2c(c1)CCCC2 do in these assays?
PL biosyn Enam: inactive

Results for FC(F)Oc1ccc(NC(=S)NC2CCCCCCC2)cc1 ?
PL biosyn Enam: active

What do the screens show for `c1ccc2oc(-c3csc(N4CCCC4)n3)cc2c1`?
PL biosyn Enam: inactive

What do the screens show for `CN1c2ccccc2C(C)(C)C12C=Cc1cc([N+](=O)[O-])ccc1O2` (configuration not stated)?
PL biosyn Enam: inactive

What do the screens show for `c1cncc(-c2noc(-c3ccc4c(c3)OCO4)n2)c1`?
PL biosyn Enam: inactive

Results for CNC(=O)NC(=O)CSc1nc2sc3c(c2c(=O)n1C)CCCC3 ?
PL biosyn Enam: inactive

How did COc1cc(OC)c(OC)cc1CN do in these assays?
PL biosyn Enam: inactive

Results for O=S1(=O)N=C2CCCCCN2C(c2cccc(C(F)(F)F)c2)N1 (configuration not stated) ?
PL biosyn Enam: inactive

How did Cc1c(C(=S)N=P(N2CCCCCC2)(N2CCCCCC2)C(C)(C)C)c2ccccn2c1C(=S)N=P(N1CCCCCC1)(N1CCCCCC1)C(C)(C)C do in these assays?
PL biosyn Enam: inactive

How did C(=C(c1nc2ccccc2s1)c1nc2ccccc2s1)c1cccs1 do in these assays?
PL biosyn Enam: inactive

What do the screens show for `Oc1[nH]c2ccc(Br)cc2c1N=Nc1ccc(Cl)c(Cl)c1`?
PL biosyn Enam: inactive

Results for O=[N+]([O-])c1ccc(N=Nc2c(O)[nH]c3ccc(Br)cc23)cc1 ?
PL biosyn Enam: active

What do the screens show for `Cn1cccc1C=C(c1nc2ccccc2s1)c1nc2ccccc2s1`?
PL biosyn Enam: active

How did COc1ccc(C2=N/C(=C\c3ccc(C(F)(F)F)cc3)C(=O)O2)cc1OC do in these assays?
PL biosyn Enam: inactive

How did S=C(NNc1ccnc2cc(Cl)ccc12)Nc1ccc(Cl)cc1Cl do in these assays?
PL biosyn Enam: active

How did COc1ccccc1N=C(Nc1ccccc1OC)SC do in these assays?
PL biosyn Enam: inactive
